Measured values reported in PubChem BioAssay (NCI).
About 79,000 compounds went through this panel and 15% of them were active in at least one assay; those are over-represented in the sample as a whole. A number with no mark means an inactive call. Active and inactive are the calls of the source. Cut-off read from the data, not from the text of the source: active = growth inhibition above about 70%; inactive = the rest.

Legend:
[1] = NCI Yeast Anticancer Drug Screen. Data for the rad52 strain (AID 147);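 note: 0% = growth of vehicle-treated control cultures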; details: S. cerevisiae rad52 mutant growth inhibition, hits give high values
Summary of the method: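 Measured: yeast growth inhibition. System: strain with a defined DNA damage repair alteration. Reference: vehicle-treated control cultures.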

[2] = NCI Yeast Anticancer Drug Screen. Data for the wt1 strain (AID 149);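 note: 0% = growth of vehicle-treated wt1 cultures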; details: S. cerevisiae wt1 strain (SPY 50644) growth inhibition, hits give high values
Summary of the method: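 Each compound is tested on wt1 yeast and the loss of growth versus vehicle gives the inhibition value.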

[3] = NCI Yeast Anticancer Drug Screen. Data for the mgt1 strain (AID 153); details: S. cerevisiae mgt1 mutant growth inhibition, hits give high values
Summary of the method: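 After exposure of the mgt1 yeast mutant to compound, growth was measured and reported as inhibition compared with vehicle controls.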

[4] = NCI Yeast Anticancer Drug Screen. Data for the rad50 strain (AID 155);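 note: 0% = growth of vehicle-only cultures of the same strain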; details: S. cerevisiae rad50 strain growth inhibition, hits give high values
Summary of the method: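 Vehicle-treated cultures provide the reference for the growth inhibition reported for compound-exposed, repair-deficient yeast.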

[5] = NCI Yeast Anticancer Drug Screen. Data for the mec2-1 strain (AID 157); details: S. cerevisiae mec2-1 strain, hits give high values
Summary of the method: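 Test agents were screened against the mec2-1 yeast strain, with defined DNA repair or cell cycle alteration. Growth was scored as inhibition against vehicle-only controls.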

[6] = NCI Yeast Anticancer Drug Screen. Data for the rad14 strain (AID 159);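 note: 0% = growth of vehicle-treated control cultures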; details: S. cerevisiae rad14 strain growth inhibition, hits give high values
Summary of the method: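 Inhibition of growth is reported for a repair-deficient yeast mutant following compound treatment, calculated relative to cultures that received vehicle.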

[7] = NCI Yeast Anticancer Drug Screen. Data for the sgs1 mgt1 strain (AID 161);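 note: 0% = growth of cultures given vehicle only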; details: S. cerevisiae sgs1 mgt1 strain, hits give high values
Summary of the method: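 Test agents were incubated with a DNA-repair-mutant yeast strain. Growth was then read and compared against vehicle-treated controls.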

[8] = NCI Yeast Anticancer Drug Screen. Data for the CLN2oe strain (AID 163);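 note: 0% = growth of vehicle-only control cultures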; details: S. cerevisiae CLN2oe strain, hits give high values
Summary of the method: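 Here, growth inhibition in a cell-cycle-altered yeast strain after compound exposure was quantified against vehicle control growth.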

[9] = NCI Yeast Anticancer Drug Screen. Data for the cln2 rad14 strain (AID 165);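 note: 0% = growth equal to vehicle treated cultures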; details: S. cerevisiae cln2 rad14 strain, hits give high values
Summary of the method: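 Growth of compound-exposed yeast (cln2 rad14 genotype) measured and expressed as inhibition relative to vehicle.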

[10] = NCI Yeast Anticancer Drug Screen. Data for the bub3 strain (AID 167); details: S. cerevisiae bub3 mutant strain, hits give high values
Summary of the method: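 Mutant yeast screening strain plus compound; vehicle-treated cultures serve as the 0% inhibition reference.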

[11] = NCI Yeast Anticancer Drug Screen. Data for the mlh1 strain (AID 171);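 note: 0% = growth of vehicle-treated control cultures of the same strain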; details: S. cerevisiae mlh1 strain growth inhibition, hits give high values
Summary of the method: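 Here the genetically defined yeast mutant is grown with each compound, and the extent to which its growth falls below that of vehicle-exposed cells is reported.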

[12] = NCI Yeast Anticancer Drug Screen. Data for the sgs1 strain (AID 173);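 note: 0% = growth of vehicle-only control cultures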; details: S. cerevisiae sgs1 mutant, hits give high values
Summary of the method: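 Relative growth inhibition, referenced to vehicle, was determined in a yeast strain with a defined alteration affecting DNA damage repair or cell cycle control after compound exposure.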

[13] = NCI Yeast Anticancer Drug Screen. Data for the mlh1 rad18 strain (AID 175); details: S. cerevisiae mlh1 rad18 strain growth inhibition, hits give high values
Summary of the method: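 In this whole-cell yeast screen, a strain with altered DNA damage repair is challenged with compound, and its growth is measured against matched vehicle-treated controls.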

[14] = NCI Yeast Anticancer Drug Screen. Data for the rad18 strain (AID 177); details: S. cerevisiae rad18 mutant growth inhibition, hits give high values
Summary of the method: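 Screen uses a yeast strain with a defined lesion in DNA damage repair; compound effect is read as loss of growth compared to untreated vehicle cultures.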

[15] = NCI Yeast Anticancer Drug Screen. Data for the wt2 strain (AID 169); details: S. cerevisiae wt2 strain growth inhibition, hits give high values
Summary of the method: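 Genetically defined yeast strains from a DNA-repair/cell-cycle panel were used. Compound-exposed yeast growth was measured, and the inhibition was calculated relative to vehicle treatment.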

[16] = at 5.0 µM (retest, dose inferred, filed as 0.5)
[17] = at 50.0 µM (retest, dose inferred, filed as 5.0)

In the case of `CC1OCC2OC(C)OC(C3C4=C(CC(C)(C)CC4=O)OC4=C3C(=O)CC(C)(C)C4)C2O1` (stereo not drawn), the growth inhibition ([1]; at 1.2 µM) is reported as 0%, the growth inhibition ([1]; at 3.7 µM) is reported as 4% and the growth inhibition ([1]; at 11.0 µM) is reported as 17%. The growth inhibition ([1]; at 33.0 µM) was 38%, the growth inhibition ([1]; at 100.0 µM) was 56% and the growth inhibition ([2]; at 1.2 µM) was -2%. It also gave a growth inhibition ([2]; at 3.7 µM) of 2%, a growth inhibition ([2]; at 11.0 µM) of 6% and a growth inhibition ([2]; at 33.0 µM) of 24%. It also gave a growth inhibition ([2]; at 100.0 µM) of 45%, a growth inhibition ([3]; at 1.2 µM) of -1% and a growth inhibition ([3]; at 3.7 µM) of 2%. The growth inhibition ([3]; at 11.0 µM) was 2%, the growth inhibition ([3]; at 33.0 µM) was 2% and the growth inhibition ([3]; at 100.0 µM) was 21%. The growth inhibition ([4]; at 1.2 µM) was 7%, the growth inhibition ([4]; at 3.7 µM) was -32% and the growth inhibition [4, 16] was 10%. It also gave a growth inhibition ([4]; at 11.0 µM) of 49%, a growth inhibition ([4]; at 33.0 µM) of 61% and a growth inhibition [4, 17] of 57%. The growth inhibition ([4]; at 50.0 µM) was 82.2% (active), the growth inhibition ([4]; at 100.0 µM) was 80% (active) and the growth inhibition ([5]; at 1.2 µM) was 0%. The growth inhibition ([5]; at 3.7 µM) was 3%, the growth inhibition [5, 16] was 7% and the growth inhibition ([5]; at 11.0 µM) was 12%. For the same molecule, the growth inhibition ([5]; at 33.0 µM) was 28%, the growth inhibition [5, 17] was -18% and the growth inhibition ([5]; at 50.0 µM) was 27.4%. The growth inhibition ([5]; at 100.0 µM) was 46%, the growth inhibition ([6]; at 1.2 µM) was -1% and the growth inhibition ([6]; at 3.7 µM) was -1%. It also gave a growth inhibition ([6]; at 11.0 µM) of 5%, a growth inhibition ([6]; at 33.0 µM) of 18% and a growth inhibition ([6]; at 100.0 µM) of 41%. It also gave a growth inhibition [7, 16] of 5%, a growth inhibition [7, 17] of 37% and a growth inhibition ([7]; at 50.0 µM) of 40.7%. The growth inhibition ([8]; at 1.2 µM) was -2%, the growth inhibition ([8]; at 3.7 µM) was -4% and the growth inhibition ([8]; at 11.0 µM) was -2%. For the same molecule, the growth inhibition ([8]; at 33.0 µM) was -2%, the growth inhibition ([8]; at 100.0 µM) was -3% and the growth inhibition [9, 16] was 5%. For the same molecule, the growth inhibition [9, 17] was 15%, the growth inhibition ([9]; at 50.0 µM) was 3.55% and the growth inhibition ([10]; at 1.2 µM) was 1%. The growth inhibition ([10]; at 3.7 µM) was 2%, the growth inhibition [10, 16] was -46% and the growth inhibition ([10]; at 11.0 µM) was 7%. For the same molecule, the growth inhibition ([10]; at 33.0 µM) was 29%, the growth inhibition [10, 17] was 32% and the growth inhibition ([10]; at 50.0 µM) was 57.8%. For the same molecule, the growth inhibition ([10]; at 100.0 µM) was 66%, the growth inhibition ([11]; at 1.2 µM) was 1% and the growth inhibition ([11]; at 3.7 µM) was 2%. The growth inhibition ([11]; at 11.0 µM) was 4%, the growth inhibition ([11]; at 33.0 µM) was 8% and the growth inhibition ([11]; at 100.0 µM) was 25%. The growth inhibition ([12]; at 1.2 µM) was -2%, the growth inhibition ([12]; at 3.7 µM) was 1% and the growth inhibition ([12]; at 11.0 µM) was 9%. It also gave a growth inhibition ([12]; at 33.0 µM) of 32%, a growth inhibition ([12]; at 100.0 µM) of 65% and a growth inhibition [13, 16] of 9%. The growth inhibition [13, 17] was 46%, the growth inhibition ([13]; at 50.0 µM) was 80.7% (active) and the growth inhibition ([14]; at 1.2 µM) was 3%. The growth inhibition ([14]; at 3.7 µM) was 18%, the growth inhibition ([14]; at 11.0 µM) was 43% and the growth inhibition ([14]; at 33.0 µM) was 78% (active). The growth inhibition ([14]; at 100.0 µM) was 91% (active).
In the case of `O=C(O)c1ccccc1NC(=S)c1ccccc1`, the growth inhibition ([1]; at 1.2 µM) is reported as -5%, the growth inhibition ([1]; at 3.7 µM) is reported as -1% and the growth inhibition ([1]; at 11.0 µM) is reported as -4%. The growth inhibition ([1]; at 33.0 µM) was 7%, the growth inhibition ([1]; at 100.0 µM) was 67% and the growth inhibition ([2]; at 1.2 µM) was 4%. It also gave a growth inhibition ([2]; at 3.7 µM) of 1%, a growth inhibition ([2]; at 11.0 µM) of -4% and a growth inhibition ([2]; at 33.0 µM) of -5%. For the same molecule, the growth inhibition ([2]; at 100.0 µM) was 26%, the growth inhibition ([3]; at 1.2 µM) was 5% and the growth inhibition ([3]; at 3.7 µM) was 0%. The growth inhibition ([3]; at 11.0 µM) was -3%, the growth inhibition ([3]; at 33.0 µM) was 18% and the growth inhibition ([3]; at 100.0 µM) was 81% (active). The growth inhibition ([4]; at 1.2 µM) was -3%, the growth inhibition ([4]; at 3.7 µM) was -26% and the growth inhibition [4, 16] was 53%. For the same molecule, the growth inhibition ([4]; at 11.0 µM) was -20%, the growth inhibition ([4]; at 33.0 µM) was -11% and the growth inhibition [4, 17] was 97% (active). For the same molecule, the growth inhibition ([4]; at 50.0 µM) was 4.25%, the growth inhibition ([4]; at 100.0 µM) was 83% (active) and the growth inhibition ([5]; at 1.2 µM) was -31%. For the same molecule, the growth inhibition ([5]; at 3.7 µM) was -10%, the growth inhibition [5, 16] was 63% and the growth inhibition ([5]; at 11.0 µM) was -26%. For the same molecule, the growth inhibition ([5]; at 33.0 µM) was -23%, the growth inhibition [5, 17] was 96% (active) and the growth inhibition ([5]; at 50.0 µM) was 11.6%. For the same molecule, the growth inhibition ([5]; at 100.0 µM) was 10%, the growth inhibition ([6]; at 1.2 µM) was 2% and the growth inhibition ([6]; at 3.7 µM) was 4%. The growth inhibition ([6]; at 11.0 µM) was -4%, the growth inhibition ([6]; at 33.0 µM) was 17% and the growth inhibition ([6]; at 100.0 µM) was 68%. For the same molecule, the growth inhibition [7, 16] was -20%, the growth inhibition [7, 17] was 65% and the growth inhibition ([7]; at 50.0 µM) was -0.55%. For the same molecule, the growth inhibition ([10]; at 1.2 µM) was -16%, the growth inhibition ([10]; at 3.7 µM) was -12% and the growth inhibition [10, 16] was 16%. For the same molecule, the growth inhibition ([10]; at 11.0 µM) was 0%, the growth inhibition ([10]; at 33.0 µM) was 5% and the growth inhibition [10, 17] was 79% (active). The growth inhibition ([10]; at 50.0 µM) was 17.4%, the growth inhibition ([10]; at 100.0 µM) was 70% (active) and the growth inhibition ([15]; at 1.2 µM) was -1%. The growth inhibition ([15]; at 3.7 µM) was 5%, the growth inhibition ([15]; at 11.0 µM) was 1% and the growth inhibition ([15]; at 33.0 µM) was 1%. For the same molecule, the growth inhibition ([15]; at 100.0 µM) was 42%, the growth inhibition ([11]; at 1.2 µM) was 3% and the growth inhibition ([11]; at 3.7 µM) was 5%. It also gave a growth inhibition ([11]; at 11.0 µM) of 3%, a growth inhibition ([11]; at 33.0 µM) of 5% and a growth inhibition ([11]; at 100.0 µM) of 62%. The growth inhibition ([12]; at 1.2 µM) was -18%, the growth inhibition ([12]; at 3.7 µM) was -6% and the growth inhibition ([12]; at 11.0 µM) was -12%. It also gave a growth inhibition ([12]; at 33.0 µM) of -4%, a growth inhibition ([12]; at 100.0 µM) of 53% and a growth inhibition [13, 16] of 43%. The growth inhibition [13, 17] was 99% (active), the growth inhibition ([13]; at 50.0 µM) was 1.6% and the growth inhibition ([14]; at 1.2 µM) was -16%. For the same molecule, the growth inhibition ([14]; at 3.7 µM) was -4%, the growth inhibition ([14]; at 11.0 µM) was -8% and the growth inhibition ([14]; at 33.0 µM) was 16%. The growth inhibition ([14]; at 100.0 µM) was 69%.
